In the library only some 2.1% were active in any assay of this set; here they are far more common.
TDP-43 yeast inh – rescues yeast growth from TDP-43 toxicity; TDP-43 expressing yeast growth rescue, BacTiter-Glo, 24 h; Potency, µM (highest dose often 46.1 µM), actives largely listed as activators; 410,000 tested, 1.8% active; AID 652104; note: nearly all actives have a fitted effect of over 50% in size
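Galactose-induced TDP-43 yeast, OD600=0.02, compound pinned; 24 hr, 30 deg C; BacTiter-Glo luminescence for growth. Inhibitors of TDP-43 toxicity read as activators.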
FUS yeast rescue – rescues growth of FUS-expressing yeast; S. cerevisiae FUS-expressing, growth rescue, OD600, 24 h; Potency, µM (highest dose often 76.6 µM), hits mostly activators; 390,000 tested, 0.24% active; note: nearly all actives have a fitted effect of over 55% in size
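Absorbance at 600 nm, taken 24hr after compound addition, measured rescue of FUS-yeast growth at 30C. Induction used 2% galactose with seeding at OD 0.005. Controls: CP55940 from 92uM final, DMSO only.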
Abeta rescue – A-beta toxicity reversal in yeast | yeast expressing A-beta42, growth rescue, OD600, 48 h; response scale: 0% DMSO, 100% iron-clioquinol control | AID 1347071 | 410,000 tested, 0.063% active | Potency, µM (highest dose often 46.1 µM), most hits filed as activators; note: nearly all actives have a fitted effect of over 55% in size
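Growth rescue measured by 600 nm absorbance after 48 h yeast culture at 30 C with compound. Values normalized between DMSO and an equimolar ferric chloride plus clioquinol control.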
aSyn rescue – rescues yeast growth from alpha-synuclein toxicity; Yeast expressing alpha-synuclein, growth rescue, BacTiter-Glo, 24 h; Potency, µM (series often up to 46.1 µM), hits mostly activators; 370,000 tested, 0.14% active; AID 652106; note: nearly all actives have a fitted effect of over 65% in size
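Screening used galactose-induced yeast with toxic alpha-synuclein levels, exposed to compound for 24 hr at 30 deg C. Cell growth, read with BacTiter-Glo luminescence, gave the measured signal.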
Each line names hits and unclear results; the compound was inactive in the other large screens; ! = a repeat was not active. Calls come from the whole dose curve; as a rule, active = well fitted curve in the direction sought with a large enough effect; inconclusive = small, poorly fitted or top-dose-only effect, or another doubt; inactive = no such curve, though single readings can be large; an effect the other way counts as inactive or inconclusive.

CCOC(=O)Nc1nc(-c2ccc(Cl)cc2Cl)cs1	TDP-43 yeast inh 11µM (no result: FUS yeast rescue)
O=C(OC1CCCCC1)c1ccc(NC(=O)c2ccco2)cc1	TDP-43 yeast inh 35µM
Cc1ccc(Cc2c[nH]c(=S)s2)cc1	TDP-43 yeast inh 11.2µM
CCC(C)(C)n1nnnc1C(c1cccnc1)N1CCC(Cc2ccccc2)CC1 (centres undefined)	TDP-43 yeast inh 10µM, aSyn rescue inconclusive
C#CCOCCOCCOCCNc1nc(N2CCN(C(=O)CCCCCCCCCCNC(=O)[C@H](CO)n3cc(CCCSC)nn3)CC2)nc(N2CCN(C(=O)CCCCCCCCCCNC(=O)[C@H](CCCN=C(N)N)n3cc(C[C@@H](C)CC)nn3)CC2)n1	FUS yeast rescue 8.91µM
Cn1c2ccccc2c(=O)c2cc(C#CC3=CCCCC3)ccc21	FUS yeast rescue inconclusive
CC(=O)N1CCc2cc(S(=O)(=O)NC(CC(C)C)C(=O)NCCc3ccccc3)ccc21 (centres undefined)	none (no result: aSyn rescue)
CCOC(=O)c1c(C)[nH]c(O)c1C=Nc1ccc(C(F)(F)F)cc1	TDP-43 yeast inh 3.2µM
O=C(O)CN1C(=O)/C(=C\C(Br)=C\c2ccccc2)SC1=S	TDP-43 yeast inh 12.6µM
O=C(NCc1ccccc1F)C1CCN(Cc2cc3ccccc3n2Cc2cccc(Cl)c2)CC1	none (no result: aSyn rescue)
CC(C)c1ccc(NC(=O)CN2C(=O)NC3(CCCC3)C2=O)cc1	none
COc1ccc(-c2cn[nH]c2-c2ccc(OCc3ccccc3)cc2O)cc1	none
O=C(COC(=O)c1c2ccccc2cc2ccccc12)NCC(F)(F)F	TDP-43 yeast inh 15.8µM (no result: FUS yeast rescue)
C/C(=N/NC(=O)c1cc2ccccc2cc1O)C1C(=O)c2ccccc2C1=O	FUS yeast rescue 7.1µM
O=C(/C=C/c1ccccc1)CC(O)(c1ccccc1)C(F)(F)F (centres undefined)	TDP-43 yeast inh 13µM, aSyn rescue inconclusive
CSc1ccc(/C=C/C(=O)c2ccc(O)cc2)cc1	TDP-43 yeast inh 14µM, Abeta rescue inconclusive
COc1ccc([C@H]2CC(=O)C=C(c3cc(Cl)cc(Cl)c3)C2)cc1	none
CCN(CC)c1cc(C)nc2nc(-c3ccc(C)cc3)nn12	TDP-43 yeast inh 20µM (no result: aSyn rescue)
COc1ccc2oc(C(=O)Nc3ccc(S(=O)(=O)N(C)C4CCN(C)CC4)cc3)c(C)c2c1	none
CCc1ccccc1NC(=O)CSc1nnc2ccc3ccccc3n12	TDP-43 yeast inh inconclusive (no result: aSyn rescue)
Cc1ccnc(Sc2ccc([N+](=O)[O-])cc2[N+](=O)[O-])n1	TDP-43 yeast inh 20µM
Cc1ccc(S(=O)(=O)NCCNc2ccc([N+](=O)[O-])cc2)cc1	none
Nc1nc2c(s1)COc1ccccc1-2	none
CCOC(=O)c1cccc(NC(=O)[C@H](CSCc2ccccc2)N2Cc3ccccc3C2=O)c1	none (no result: aSyn rescue)
O=S(=O)(NCc1csc(-c2cccnc2)n1)c1ccc2c(c1)OCCO2	none
COc1nc(Nc2cccc(C(F)(F)F)c2)nc(OC)n1	TDP-43 yeast inh 14µM
COc1cccc(CNc2ccc([N+](=O)[O-])cc2Cl)c1O	TDP-43 yeast inh 14µM
c1ccc2c(c1)CCN(c1ncnc3nc[nH]c13)C2	none
CC(C)N(C(=O)[C@H]1CC(CC(=O)NCCC2=CCCCC2)C(=O)N2CCc3c([nH]c4ccccc34)[C@]12C)C(C)C (some centres undefined)	TDP-43 yeast inh 35µM, FUS yeast rescue inconclusive, aSyn rescue inconclusive
Cc1ccc(NC(=O)CSc2nc(=O)cc(N)n2-c2ccccc2)cc1	FUS yeast rescue inconclusive
CCOC(=O)C1CCCN(C(=O)c2cc3c(OC)c(OC)c(OC)cc3[nH]2)C1 (centres undefined)	none
CCn1c(=O)c2sccc2n(Cc2ccccc2)c1=O	TDP-43 yeast inh inconclusive
Cc1c(C(=O)NCCc2ccc(Cl)cc2)sc2nc3n(c(=O)c12)CCCC3	TDP-43 yeast inh 18µM, FUS yeast rescue inconclusive (no result: aSyn rescue)
CSCC[C@H](N)C(=O)N1CCC(C(=O)N[C@H](C(=O)NCc2ccccc2F)C(C)C)CC1	none
CCCN(CCC)c1cc(C)nc2nc(-c3ccc(C(C)(C)C)cc3)nn12	none (no result: aSyn rescue)
COc1cccc(C(NC(C)=O)c2ccc3cccnc3c2O)c1 (centres undefined)	FUS yeast rescue inconclusive, Abeta rescue inconclusive, aSyn rescue inconclusive
Cc1c(CC(=O)N2CCN(C(=O)C3COc4ccccc4O3)CC2)c(=O)oc2cc(O)cc(O)c12 (centres undefined)	FUS yeast rescue 18µM
O=C(O)c1ccc(NCCC2=CCCCC2)c([N+](=O)[O-])c1	TDP-43 yeast inh 16µM
Cc1cccc(C(=O)O/N=C(\c2ccccc2)c2cccnc2)c1	TDP-43 yeast inh 13µM
COc1cccc(-c2nnc3sc(C4CCCCC4)nn23)c1	TDP-43 yeast inh inconclusive
Cc1ccc(C)c(Oc2nnnn2-c2ccccc2)c1	TDP-43 yeast inh 11µM
NC(=O)CNC(=O)C1CCN(S(=O)(=O)c2ccc(-n3cnnn3)cc2)CC1	none
Cc1ccc(CC(=O)NCC2CCCCC2)cc1	none
CN1C(=O)C2(Nc3ccccc3-c3nc4ccccc4n32)c2ccccc21 (centres undefined)	FUS yeast rescue 50.1µM
CCCCn1c(SCC(=O)NCc2ccco2)nc2c(sc3ccccc32)c1=O	FUS yeast rescue 10µM
COc1cccc2cc(C(C)=O)oc12	TDP-43 yeast inh inconclusive
Cc1ccc(S(=O)(=O)Cc2ccc(C(=O)N3CCN(c4cccc(C)c4C)CC3)o2)cc1	TDP-43 yeast inh 22µM, FUS yeast rescue inconclusive
CC1CCCN(S(=O)(=O)c2ccc(S(=O)(=O)NC(C)c3cccs3)cc2)C1 (centres undefined)	FUS yeast rescue 32µM
CN1C(=O)CC(c2ccco2)Sc2ccccc21 (centres undefined)	FUS yeast rescue inconclusive
Cn1c2ccccc2c(=O)c2cc(C#Cc3cccc(N)c3)ccc21	TDP-43 yeast inh 13µM
O=C(NCC1CCCO1)c1cc2c([nH]c3ccccc32)c(-c2cccc(Br)c2)n1 (centres undefined)	TDP-43 yeast inh 10µM, FUS yeast rescue inconclusive
Cc1ccc(S(=O)(=O)Nc2c(C)cc([N+](=O)[O-])cc2C)cc1	TDP-43 yeast inh 14.1µM (no result: FUS yeast rescue)
COc1ccc(N2CCN(CC(O)COc3ccc(C(C)(C)C)cc3)CC2)cc1 (centres undefined)	TDP-43 yeast inh 13µM (no result: aSyn rescue)
COC(=O)c1ccc(NCc2c(O)ccc(O)c2Br)cc1Cl	TDP-43 yeast inh 20µM (no result: FUS yeast rescue)
O=S(Cc1ccc(Br)cc1)Cc1nnc(SCc2ccc(Cl)cc2)n1-c1ccccc1 (centres undefined)	TDP-43 yeast inh 6.3µM, aSyn rescue inconclusive (no result: FUS yeast rescue)
COC(=O)N1C(=O)[C@](c2ccsc2)(C(C)C)N1C(=O)OC	TDP-43 yeast inh 20µM
CCn1c2ccccc2c2cc(C=Nn3c(-c4ccccn4)n[nH]c3=S)ccc21	none (no result: TDP-43 yeast inh, Abeta rescue, aSyn rescue)
COCCCn1cc(CN2CC(N3CCN(Cc4ccccc4F)CC3)CS2(=O)=O)nn1 (centres undefined)	none
COc1cccc(CCC(=O)N2CCC(n3nccc3NC(=O)CC(C)C)CC2)c1	none
O=C1C=C(c2ccc(-c3ccccc3)c(F)c2)C[C@@H](c2ccc(F)cc2)C1	none
CCC(C)NC(=O)CN1C(=O)C2CCCCN2C(=O)c2ccccc21 (centres undefined)	none (no result: TDP-43 yeast inh, Abeta rescue, aSyn rescue)
CN(c1ccccc1)S(=O)(=O)c1ccc(NC(=S)NC(=O)C2CC2)cc1	TDP-43 yeast inh 18µM
Cc1ccnc(NC(=O)Cc2ccc([N+](=O)[O-])cc2)c1	none
COc1ccc(CN(CC#Cc2ccc(C)cc2)C(N)=NC(=O)CCc2ccccc2)c(OC)c1	none (no result: TDP-43 yeast inh, Abeta rescue, aSyn rescue)
